In PubChem BioAssay AID1159580 (chemical genetic matrix, 2015):
In all, about 5,500 compounds went through this assay and about 2,000 (36%) were called active. Roughly 18% stayed inconclusive and do not appear here. No stated cut-off is given here; in the data, active means normalized growth mostly below about 0.91 (no sharp cut-off); inconclusive means no clear call, values can overlap the other calls; inactive means mostly above about 0.92. The list shows a part of the results.

Assay: chemical genetic growth profiling, strain panel (AID 1159580);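 further: tested at 20 µM; growth read once vehicle control cultures reached saturation at 30 °C; 1 = growth at the plate median or of vehicle wells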
Settings: S. cerevisiae deletion strains, growth OD
[1] = locus YDL101C, strain DUN1, stronger effect = lower value
[2] = locus YHR030C, strain SLT2, stronger effect = lower value
[3] = locus YJR075W, strain HOC1, stronger effect = lower value
[4] = locus YMR263W, strain SAP30, stronger effect = lower value
[5] = locus YMR307W, strain GAS1, stronger effect = lower value
[6] = locus YNL153C, strain GIM3, stronger effect = lower value
[7] = locus YPL241C, strain CIN2, stronger effect = lower value
[8] = locus YAR019C, strain CDC15, stronger effect = lower value
[9] = locus YBL105C, strain PKC1, stronger effect = lower value
[10] = locus YBR135W, strain CKS1, stronger effect = lower value
[11] = locus YBR136W, strain MEC1, stronger effect = lower value
[12] = locus YBR160W, strain CDC28, stronger effect = lower value
[13] = locus YDL017W, strain CDC7, stronger effect = lower value
[14] = locus YDL028C, strain MPS1, stronger effect = lower value
[15] = locus YDL108W, strain KIN28, stronger effect = lower value
[16] = locus YDL132W, strain cdc53, stronger effect = lower value
[17] = locus YDL214C, strain PRR2, stronger effect = lower value
[18] = locus YDR052C, strain DBF4, stronger effect = lower value
[19] = locus YDR054C, strain cdc34, stronger effect = lower value
[20] = locus YDR226W, strain ADK1, stronger effect = lower value
[21] = locus YDR477W, strain SNF1, stronger effect = lower value
[22] = locus YER123W, strain YCK3, stronger effect = lower value
[23] = locus YER133W, strain GLC7, stronger effect = lower value
[24] = locus YFL009W, strain cdc4, stronger effect = lower value
[25] = locus YFL029C, strain CAK1, stronger effect = lower value
[26] = locus YFR003C, strain YPI1, stronger effect = lower value
[27] = locus YFR019W, strain FAB1, stronger effect = lower value
[28] = locus YFR028C, strain CDC14, stronger effect = lower value
[29] = locus YGR040W, strain KSS1, stronger effect = lower value
[30] = locus YGR052W, strain FMP48, stronger effect = lower value
[31] = locus YGR092W, strain DBF2, stronger effect = lower value
[32] = locus YHR079C, strain IRE1, stronger effect = lower value
[33] = locus YHR082C, strain KSP1, stronger effect = lower value
[34] = locus YHR205W, strain SCH9, stronger effect = lower value
[35] = locus YIL147C, strain SLN1, stronger effect = lower value
[36] = locus YJL095W, strain BCK1, stronger effect = lower value
[37] = locus YJL128C, strain PBS2, stronger effect = lower value
[38] = locus YJL157C, strain FAR1, stronger effect = lower value
[39] = locus YJR016C, strain ILV3, stronger effect = lower value
[40] = locus YJR066W, strain TOR1 (second series), stronger effect = lower value
[41] = locus YJR066W, strain TOR1, stronger effect = lower value
[42] = locus YKL048C, strain ELM1, stronger effect = lower value
[43] = locus YKL067W, strain YNK1, stronger effect = lower value
[44] = locus YKL101W, strain HSL1, stronger effect = lower value
[45] = locus YKL193C, strain SDS22, stronger effect = lower value
[46] = locus YKL203C, strain TOR2, stronger effect = lower value
[47] = locus YLR113W, strain HOG1, stronger effect = lower value
[48] = locus YLR133W, strain CKI1, stronger effect = lower value
[49] = locus YLR403W, strain SFP1, stronger effect = lower value
[50] = locus YML070W, strain DAK1, stronger effect = lower value
[51] = locus YMR001C, strain CDC5, stronger effect = lower value
[52] = locus YMR205C, strain PFK2 (second series), stronger effect = lower value
[53] = locus YMR277W, strain FCP1, stronger effect = lower value
[54] = locus YNL006W, strain LST8, stronger effect = lower value
[55] = locus YNL020C, strain ARK1, stronger effect = lower value
[56] = locus YNL161W, strain CBK1, stronger effect = lower value
[57] = locus YNL183C, strain NPR1, stronger effect = lower value
[58] = locus YNL207W, strain RIO2, stronger effect = lower value
[59] = locus YNL222W, strain SSU72, stronger effect = lower value
[60] = locus YNL307C, strain MCK1 (second series), stronger effect = lower value
[61] = locus YOL078W, strain AVO1, stronger effect = lower value
[62] = locus YOL136C, strain PFK27, stronger effect = lower value
[63] = locus YOR061W, strain CKA2, stronger effect = lower value
[64] = locus YOR119C, strain RIO1, stronger effect = lower value
[65] = locus YOR231W, strain MKK1, stronger effect = lower value
[66] = locus YOR329C, strain SCD5, stronger effect = lower value
[67] = locus YPL031C, strain PHO85, stronger effect = lower value
[68] = locus YPL153C, strain RAD53, stronger effect = lower value
[69] = locus YPL204W, strain HRR25, stronger effect = lower value
[70] = locus YPL209C, strain IPL1, stronger effect = lower value
[71] = locus YPL256C, strain CLN2, stronger effect = lower value
[72] = locus YPR025C, strain CCL1, stronger effect = lower value
[73] = locus YPR106W, strain ISR1, stronger effect = lower value
[74] = locus YPR111W, strain DBF20, stronger effect = lower value
[75] = strain NNK1, stronger effect = lower value
[76] = strain TSCII, stronger effect = lower value

Measured: normalized growth

COC(=O)c1cc(OC)c(OC)cc1NC(=O)Nc1cc(Cl)cc(Cl)c1
inactive: locus YAL013W, strain DEP1, stronger effect = lower value 0.991 | locus YBR229C, strain ROT2, stronger effect = lower value 0.998 | [1] 1.02 | locus YDL134C, strain PPH21, stronger effect = lower value 0.979 | locus YDR150W, strain NUM1, stronger effect = lower value 0.916 | locus YEL061C, strain CIN8, stronger effect = lower value 1.02 | locus YGR078C, strain PAC10, stronger effect = lower value 1.01 | [2] 0.868 | locus YHR087W, strain rtc3, stronger effect = lower value 1.02 | locus YJL187C, strain SWE1, stronger effect = lower value 1.03 | locus YJR043C, strain POL32, stronger effect = lower value 0.959 | [3] 0.982 | locus YKL190W, strain CNB1, stronger effect = lower value 1.01 | locus YLR039C, strain RIC1, stronger effect = lower value 1.01 | locus YLR058C, strain SHM2 (second series), stronger effect = lower value 1.01 | locus YLR085C, strain ARP6, stronger effect = lower value 0.973 | locus YLR262C, strain YPT6, stronger effect = lower value 0.972 | locus YML094W, strain GIM5, stronger effect = lower value 0.998 | locus YMR219W, strain ESC1, stronger effect = lower value 1.02 | [4] 0.978 | [5] 1.05 | [6] 1.02 | locus YNL298W, strain CLA4 (second series), stronger effect = lower value 0.969 | locus YNL322C, strain KRE1, stronger effect = lower value 1.02 | locus YNR030W, strain Alg12, stronger effect = lower value 0.978 | locus YOL006C, strain TOP1, stronger effect = lower value 1.05 | locus YPL055C, strain LGE1, stronger effect = lower value 1.08 | [7] 0.998 | locus YPR135W, strain CTF4, stronger effect = lower value 0.926

O=C(/C=C/c1ccc(Cl)cc1)Nc1cccc(Cl)c1
active: [2] 0.846 | [47] 0.816
inactive: [8] 0.958 | [9] 0.948 | [10] 0.961 | [11] 0.961 | [12] 0.961 | [13] 0.949 | [14] 0.951 | [1] 0.973 | [15] 0.961 | [16] 0.962 | [17] 0.88 | [18] 0.952 | [19] 0.958 | [20] 0.95 | [21] 0.838 | [22] 0.631 | [23] 0.831 | [24] 0.963 | [25] 0.949 | [26] 0.953 | [27] 0.936 | [28] 0.968 | [29] 0.816 | [30] 0.819 | [31] 0.485 | [32] 0.853 | [33] 0.875 | [34] 0.744 | [35] 0.96 | [36] 0.754 | [37] 0.919 | [38] 0.889 | [39] 0.965 | [40] 0.877 | [41] 0.831 | [42] 0.895 | [43] 0.876 | [44] 0.872 | [45] 0.956 | [46] 0.881 | [48] 0.864 | [49] 0.774 | [50] 0.798 | [51] 0.96 | [52] 0.886 | [53] 0.957 | [54] 0.971 | [55] 0.883 | [56] 0.965 | [57] 0.796 | [58] 0.948 | [59] 0.961 | [60] 0.699 | [61] 0.938 | [62] 0.839 | [63] 0.857 | [64] 0.867 | [65] 0.837 | [66] 0.957 | [67] 0.835 | [68] 0.863 | [69] 0.822 | [70] 0.96 | [71] 0.862 | [72] 0.952 | [73] 0.944 | [74] 0.942 | [75] 0.96 | [76] 0.965

C[N+](C)(C)CC#CCOC(=O)Nc1cccc(Cl)c1
inactive: locus YAL040C, strain CLN3, stronger effect = lower value 0.998 | locus YDR363W, strain ESC2, stronger effect = lower value 0.987 | locus YER002W, strain NOP16, stronger effect = lower value 0.99 | [3] 0.952 | [4] 0.953 | [5] 0.985 | locus YNL128W, strain TEP1, stronger effect = lower value 0.966 | [6] 0.998 | locus YNL175C, strain NOP13, stronger effect = lower value 0.984 | locus YNL197C, strain WHI3, stronger effect = lower value 0.973 | locus YNL224C, strain SQS1, stronger effect = lower value 0.993 | locus YOR083W, strain WHI5 (second series), stronger effect = lower value 0.954 | [7] 0.998

CC(C)OC(=O)Nc1cc(Cl)cc(Cl)c1
inactive: [8] 0.971 | [9] 0.97 | [10] 0.964 | [11] 0.986 | [12] 0.981 | [13] 0.974 | [14] 0.996 | [1] 0.972 | [15] 0.98 | [16] 0.953 | [17] 0.864 | [18] 0.993 | [19] 0.939 | [20] 0.982 | [21] 0.873 | [22] 0.845 | [23] 0.764 | [24] 0.96 | [25] 0.972 | [26] 0.972 | [27] 0.966 | [28] 0.985 | [29] 0.838 | [30] 0.822 | [31] 0.765 | [32] 0.754 | [33] 0.988 | [34] 0.777 | [35] 0.987 | [36] 0.716 | [37] 0.899 | [38] 0.902 | [39] 0.957 | [40] 0.883 | [41] 0.99 | [42] 0.864 | [43] 0.857 | [44] 0.888 | [45] 0.97 | [46] 0.944 | [48] 0.915 | [49] 0.853 | [50] 0.848 | [51] 0.985 | [52] 0.898 | [53] 0.939 | [54] 0.968 | [55] 0.9 | [56] 0.969 | [57] 0.707 | [58] 0.975 | [59] 0.978 | [60] 0.868 | [61] 0.974 | [62] 0.849 | [63] 0.875 | [64] 0.85 | [65] 0.729 | [66] 0.976 | [67] 0.756 | [68] 0.8 | [69] 0.791 | [70] 0.973 | [72] 0.978 | [73] 0.959 | [74] 0.948 | [75] 0.963 | [76] 0.967
active: [47] 0.479 | [71] 0.682
